Tau ThT inhib: tau fibrillization inhibition (ThT binding) | recombinant tau K18 P301L, heparin-induced fibrillization, ThT fluorescence | Potency, µM (titrated, usually from 57.4 µM), for inactives: top-dose activity, negative = inhibition, usual class: inhibitors | actives 2.1% (n = 270,000); note: nearly all actives have a fitted effect of over 55% in size
Target sequence (P10636 561-689 P618L limits assumed): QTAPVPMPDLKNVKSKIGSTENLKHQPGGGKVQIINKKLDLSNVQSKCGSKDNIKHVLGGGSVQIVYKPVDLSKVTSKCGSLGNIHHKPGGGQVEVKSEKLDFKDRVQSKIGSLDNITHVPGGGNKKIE
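Tau K18 P301L fragment (15 uM unlabeled plus 0.24 uM Alexa 594-labeled) in 100 mM sodium acetate pH 7 with compound, fibrillization induced by 20 uM heparin for 6 hr at 37 C. Thioflavin T (30 uM) added, fluorescence read after 1 hr (ex 450, em 510 nm).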
Tau fibril FP: blocks human tau fibril formation measured by polarization. K18 P301L tau heparin fibrillization, Alexa594 FP, 6 h. Potency, µM (titrated, usually from 57.7 µM), without a hit: at the highest dose activity, negative = inhibition, actives largely listed as inhibitors. actives 0.39% (n = 280,000). AID 1468; note: nearly all actives have a fitted effect of over 55% in size
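Heparin (20 uM) drove fibril formation of recombinant tau K18 P301L, 15 uM unlabeled with 0.24 uM Alexa 594 label, for 6 hr at 37 C in 100 mM sodium acetate pH 7. Fluorescence polarization (555/632 nm) read 1 hr after 30 uM ThT.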
RORgamma inh: blocks mouse ROR gamma transcriptional activity | P51450 | Potency, µM (top dose mostly 53.6 µM), for inactives: at the highest dose activity change, negative = inhibition, actives largely listed as inhibitors | AID 2551 | actives 5.4% (n = 310,000) | Drosophila S2 Gal4-RORgamma UAS-luciferase reporter, 20 h; note: nearly all actives have a fitted effect of over 60% in size
Target sequence (P51450 whole entry, looked up, the tested form may be a part): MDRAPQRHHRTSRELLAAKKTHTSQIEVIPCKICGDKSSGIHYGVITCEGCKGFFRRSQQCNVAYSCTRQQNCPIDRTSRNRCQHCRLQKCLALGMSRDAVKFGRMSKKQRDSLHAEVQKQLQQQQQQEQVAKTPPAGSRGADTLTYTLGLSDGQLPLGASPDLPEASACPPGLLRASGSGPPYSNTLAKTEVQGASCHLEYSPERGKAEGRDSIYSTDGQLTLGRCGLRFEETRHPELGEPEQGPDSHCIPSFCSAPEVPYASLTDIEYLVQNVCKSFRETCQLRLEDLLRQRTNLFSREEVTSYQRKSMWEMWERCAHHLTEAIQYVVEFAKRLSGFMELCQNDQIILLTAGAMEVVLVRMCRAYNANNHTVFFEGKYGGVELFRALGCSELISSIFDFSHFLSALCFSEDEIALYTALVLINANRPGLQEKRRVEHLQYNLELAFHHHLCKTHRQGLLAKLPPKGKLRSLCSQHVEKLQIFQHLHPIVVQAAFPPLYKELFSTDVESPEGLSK
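Luciferase reporter read in Schneider cells carrying Gal4-RORγ (mouse) and UAS-Photinus luciferase; cells given compound 1 h before 700 uM copper sulfate induction, then incubated 20 h at ambient temperature.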
VP16 counter: inhibits Gal4-VP16 luciferase reporter, ROR gamma counter-screen; Potency, µM (top dose mostly 53.6 µM), for inactives: at the highest dose activity, negative = inhibition, usual class: inhibitors; Drosophila S2 Gal4-VP16 UAS-luciferase, luminescence, 20 h; AID 2546; actives 3.5% (n = 310,000);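 note: Gal4-VP16 expression switched on by copper sulfate through the metallothionein promoter; nearly all actives have a fitted effect of over 50% in size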
Tau fluor counter: counter-screen for tau fibril formation inhibitors. tau K18 P301L Alexa594 fluorescence, heparin fibrillization. Potency, µM (highest dose often 57.7 µM), for the others: top-dose activity change, negative = decrease. actives 0.93% (n = 280,000); note: nearly all actives have a fitted effect of over 55% in size
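Human tau K18 P301L (15 uM unlabeled, 0.24 uM Alexa 594-labeled) in 100 mM sodium acetate pH 7 with 20 uM heparin, 6 hr at 37 C. ThT 30 uM added, 1 hr ambient; Alexa 594 FP and total fluorescence read at 555/632 nm.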
Numbers without * were called inactive; ? = inconclusive; . = not tested or not shown; [ ] = dose if it differs, or a comment. Most compounds without a hit are left out; they make up all but 7.3% or so of the library. Calls come from the whole dose curve; as a rule, active = well fitted curve in the direction sought with a large enough effect; inconclusive = small, poorly fitted or top-dose-only effect, or another doubt; inactive = no such curve, though single readings can be large; an effect the other way counts as inactive or inconclusive. % is set by controls: 0 for no effect and ±100 for the full control effect; potency is the fitted concentration of half-maximal effect.

SMILES | Tau ThT inhib | Tau fibril FP | RORgamma inh | VP16 counter | Tau fluor counter
COc1ccc(C(=O)/C=C/c2ccccc2F)c(OC(=O)c2ccc([N+](=O)[O-])cc2)c1 | ? | 11% | ? | -3% | ?
CC1=NN(c2nc(-c3ccc(Cl)cc3)cs2)C(=O)C1 | 11µM* | -1% | 10µM* | ? | ?
O=C(Nc1ccc(S(=O)(=O)Nc2ncccn2)cc1)c1ccc(S(=O)(=O)N2CCCC2)cc1 | 3% | 7% | 13µM* | -5% | -3%
C=CCCC(=O)Nc1nc(C)c(-c2csc(Nc3cc(OC)ccc3OC)n2)s1 | 14µM* | 13% | 29% | -13% | 14µM*[quencher]
O=C(Nc1cccc(-c2nc3ccccc3s2)c1)C1=COCCO1 | ? | -13% | 27% | 1% | ?
CC(=O)Nc1ccc(NC(=O)CCS(=O)(=O)c2ccc3c(c2)CC(=O)N3C)cc1 | -10% | -3% | . | . | -10%
COc1ccc(Cl)cc1NC(=O)C/C(C)=N/NC(=O)CCc1ccccc1 | . | . | ? | 13% | .
CCOC(=O)c1ccc(Oc2cn[nH]c2-c2ccc(OCC(=O)NN)cc2O)cc1 | . | . | -2% | 3% | .
OC(c1nc2ccccc2[nH]1)C(O)c1nc2ccccc2[nH]1 (centres undefined) | . | . | 9% | 1% | .
COc1ccc(OC)c2sc(NNC(=O)C3COc4ccccc4O3)nc12 (centres undefined) | 5% | 6% | ? | -12% | -1%
CCCCn1c(=O)n(Cc2cccc(F)c2)c(=O)c2c1ncn2Cc1ccco1 | -10% | -7% | 3.2µM* | ? | -17%
Cc1cc(C)nc(Sc2nc(Nc3ccccc3)nc(Sc3nc(C)cc(C)n3)n2)n1 | -5% | -11% | -37% | ? | -4%
CCOC(=O)c1ccc(NC(=O)c2ccc3c(c2)C(=O)N(Cc2cccnc2)C3=O)cc1 | . | . | -52% | 11µM* | .
Cc1ccc(CN(C)C(=O)c2cc(COc3cccc(C(F)(F)F)c3)on2)o1 | . | . | -16% | -10% | .
Cc1cccc(N=C2NC(=O)/C(=C/c3cccn3C)S2)c1C | ? | -4% | 2% | -28% | -21%
Cc1scc(-c2n[nH]c(=S)n2Cc2ccccc2)c1C | -10% | -4% | 2.2µM* | 11µM* | -8%
CCC(C)N=C1SCC(C)(/C=N/O)S1 (centres undefined) | ? | -10% | -27% | 2% | -11%
CCOC(=O)Cc1c(C)nc2c(-c3ccccc3)c(-c3ccccc3)[nH]n2c1=O | -10% | 11% | 13µM* | ? | 3%
Cc1ccc2[nH]c(=O)c(C(c3nnnn3Cc3ccccc3)N3CCc4ccccc43)cc2c1 (centres undefined) | 20µM* | ? | 0% | 15% | ?
N#CC1=C(N)Oc2n[nH]c(-c3ccccn3)c2C1c1c(F)cccc1Cl (centres undefined) | -10% | -22% | 3.2µM* | 8.9µM* | -15%
COc1ccccc1C(=O)NCc1ccccn1 | -4% | -9% | 8.9µM* | 13% | -5%
COc1ccc(CCNc2ccc(N3C(=O)CC(C)C3=O)cc2[N+](=O)[O-])cc1OC (centres undefined) | ? | 6% | -67% | 6.3µM* | -25%
CCOc1ccccc1C(=O)NC(C(=O)OCC(=O)Nc1nnc(-c2ccccc2)o1)C(C)C (centres undefined) | -9% | 4% | 2.2µM* | 5µM* | 10%
COc1ccc2cc(C(c3nnnn3C3CCCC3)N3CCc4ccccc4C3)c(=O)[nH]c2c1 (centres undefined) | 28µM* | ? | -16% | 5% | -20%
CN1CCc2nc3sc(C(=O)Nc4cccc(C#N)c4)c(N)c3cc2C1 | 13µM* | 3% | . | . | ?
SMILES | Tau ThT inhib | Tau fibril FP | RORgamma inh | VP16 counter | Tau fluor counter
COc1ccc(CC(N)C(=O)NC2C(CO)OC(n3cnc4c(N(C)C)ncnc43)C2O)cc1 (centres undefined) | -5% | -2% | -4% | ? | -9%
O=c1nc2ccc(Cl)cn2c2ccc(S(=O)(=O)N3CCOCC3)cc12 | . | . | 12% | -5% | .
Cc1nnc(NC(=O)c2ccc(S(=O)(=O)N3CC(C)CC(C)C3)cc2)o1 (centres undefined) | . | . | 1.4µM* | 1.4µM* | .
CCC(C)(C)N(C(=O)CCC(=O)Nc1cc(C)on1)C(C(=O)NC(C)(C)C)c1ccc(OC)cc1 (centres undefined) | . | . | 42% | 4% | .
CN(C)C(CNC(C(=O)Nc1ccc(F)cc1)c1ccccc1)c1ccccc1 (centres undefined) | . | . | -3% | -7% | .
O=C(/C=C/c1cn(CC(O)CN2CCCCCC2)c2ccccc12)c1ccccc1 (centres undefined) | ? | -6% | . | . | ?
CCOc1ccc2[nH]c3c(NCCN(C)C)ncnc3c2c1 | . | . | 5% | 25% | .
S=C(NCc1ccco1)N/N=C/c1cccnc1 | -3% | -6% | 11µM* | ? | -9%
CCn1cc(C(=O)O)c(=O)c2cc(F)c(N3CCN(C(=S)NC(=O)c4ccc(F)cc4)CC3)cc21 | -11% | 10% | 2.5µM* | 4µM* | -2%
Cc1ccc(N=Nc2ccc(O)c3ncccc23)cc1C | ? | 13% | 0.14µM* | 0.5µM* | -27%
COc1ccc(C(=O)C(/C=N/O)=N/Nc2ccc(F)cc2)cc1 | ? | 17% | ? | ? | -19%
COc1ncc2nc(-c3cc(F)cc(F)c3)c(=O)n(-c3ccccc3)c2n1 | . | . | -2% | 3% | .
CC1=C(SCCC#N)S/C(=C2\SC(C)=C(SCCC#N)S2)S1 | 7.9µM* | ? | ? | ? | ?
Cc1cc(C)c(OCC(=O)Nc2ccc(S(=O)(=O)N3CCOCC3)cc2)c(C)c1 | . | . | 11µM* | ? | .
Cc1ccc([N+](=O)[O-])cc1NC(=S)NCCc1ccccc1 | . | . | 13µM* | ? | .
S=c1[nH]nc(-c2ccco2)n1/N=C/c1ccc(Cl)c(Cl)c1 | ? | 7% | 5.6µM* | 5.6µM* | -21%
O=C1C=C[C@@H](O)[C@H]2[C@@H]3C(=O)N(Cc4ccc5c(c4)OCO5)C(=O)[C@@H]3CC[C@H]12 | -9%[11.5 µM] | ? | 0%[10 µM] | 8%[10 µM] | -1%[11.6 µM]
CCN1CCN(Cc2ccc(NC(=O)c3ccc(C)c(NC(=O)c4ccc5n[nH]nc5c4)c3)cc2C(F)(F)F)CC1 | 6% | 1% | -24% | 3% | 4%
CCCCCC1CC1C(=O)N/N=C/c1ccc(N(C)C)cc1 (centres undefined) | 16µM* | 4% | 5% | 4% | ?
CC(C)Cc1nc(N2CCN(C(=O)c3ccco3)CC2)c(C#N)c2c1CCC2 | ? | 0% | -87% | ? | -4%
COC(=O)c1ccc(C(NC(=O)OCc2ccccc2)/C(=C/[C@@H](C)C(=O)NCc2nc3ccccc3n2C)c2cccnc2)cc1 (some centres undefined) | ? | 13% | 43% | 10% | -14%
Cc1ccc(NNC(N)=S)cc1Cl | ? | -12% | ? | 5µM* | -8%
CC(C)c1ccc(OCC(=O)NNC(=S)NC(=O)c2cccs2)c(Br)c1 | . | . | 13% | -1% | .
NC(=O)c1cc(S(=O)(=O)N2CCN(c3ccc([N+](=O)[O-])cc3)CC2)cs1 | . | . | -26% | ? | .
